# Measured values as given in article PMC9911399, “Two distinct binding modes provide the RNA-binding protein RbFox with extraordinary sequence specificity”.
# Changes are numbered by the printed parent chain; changes in the protein carry UniProt numbers. Whole data set: some 16,000 sequences, median “ka relative to ugcaugu” near 0.096, cut for the highest 2% near 0.35. The sample as a whole holds a higher share of the highest values than the screen did.
# T1: RBFOX1 RRM RbFoxmut (Fox-RRM*) (Homo sapiens, UniProt Q9NWB1 109-208, R118D;E147R;N151S;E152T)
# T1 sequence: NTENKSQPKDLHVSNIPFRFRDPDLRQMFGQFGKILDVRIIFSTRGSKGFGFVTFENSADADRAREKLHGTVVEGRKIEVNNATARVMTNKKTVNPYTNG
# B1: ACCUCGU (DNA:RNA)
# RNA: GGGAGACCGGAAUUCAGAUUGUCCACCUCGUUUAAAUCCCGUCGUAGCCACCA
# DNA 1: CAATCTGAATTCCGGTCTCCC
# DNA 2: TGGTGGCTACGACGGGATT
# B2: GAGUAGC (DNA:RNA)
# RNA: B1 RNA with A25G, C26A, C27G, C29A, U31C
# DNA 1: CAATCTGAATTCCGGTCTCCC
# DNA 2: TGGTGGCTACGACGGGATT
# B3: GAUUGAC (DNA:RNA)
# RNA: B1 RNA with A25G, C26A, C27U, C29G, G30A, U31C
# DNA 1: CAATCTGAATTCCGGTCTCCC
# DNA 2: TGGTGGCTACGACGGGATT
# B4: AGAUUGA (DNA:RNA)
# RNA: B1 RNA with C26G, C27A, C29U, U31A
# DNA 1: CAATCTGAATTCCGGTCTCCC
# DNA 2: TGGTGGCTACGACGGGATT
# B5: GAAUGAC (DNA:RNA)
# RNA: B1 RNA with A25G, C26A, C27A, C29G, G30A, U31C
# DNA 1: CAATCTGAATTCCGGTCTCCC
# DNA 2: TGGTGGCTACGACGGGATT
# B6: AGAAUGA (DNA:RNA)
# RNA: B1 RNA with C26G, C27A, U28A, C29U, U31A
# DNA 1: CAATCTGAATTCCGGTCTCCC
# DNA 2: TGGTGGCTACGACGGGATT
# B7: CGAUGAC (DNA:RNA)
# RNA: B1 RNA with A25C, C26G, C27A, C29G, G30A, U31C
# DNA 1: CAATCTGAATTCCGGTCTCCC
# DNA 2: TGGTGGCTACGACGGGATT
# B8: ACCAGAA (DNA:RNA)
# RNA: B1 RNA with U28A, C29G, G30A, U31A
# DNA 1: CAATCTGAATTCCGGTCTCCC
# DNA 2: TGGTGGCTACGACGGGATT
# B9: UGAAUAU (DNA:RNA)
# RNA: B1 RNA with A25U, C26G, C27A, U28A, C29U, G30A
# DNA 1: CAATCTGAATTCCGGTCTCCC
# DNA 2: TGGTGGCTACGACGGGATT
# B10: AGAUUAU (DNA:RNA)
# RNA: B1 RNA with C26G, C27A, C29U, G30A
# DNA 1: CAATCTGAATTCCGGTCTCCC
# DNA 2: TGGTGGCTACGACGGGATT
# B11: AAUCAGU (DNA:RNA)
# RNA: B1 RNA with C26A, C27U, U28C, C29A
# DNA 1: CAATCTGAATTCCGGTCTCCC
# DNA 2: TGGTGGCTACGACGGGATT
# B12: GCAACGU (DNA:RNA)
# RNA: B1 RNA with A25G, C27A, U28A
# DNA 1: CAATCTGAATTCCGGTCTCCC
# DNA 2: TGGTGGCTACGACGGGATT
# B13: UGGCAUU (DNA:RNA)
# RNA: B1 RNA with A25U, C26G, C27G, U28C, C29A, G30U
# DNA 1: CAATCTGAATTCCGGTCTCCC
# DNA 2: TGGTGGCTACGACGGGATT
# B14: UGGCAUC (DNA:RNA)
# RNA: GGGAGACCGGAAUUCAGAUUGUCCUGGCAUCUUAAAUCCCGUCGUAGCCACCA
# DNA 1: CAATCTGAATTCCGGTCTCCC
# DNA 2: TGGTGGCTACGACGGGATT
# B15: UGGCAUG (DNA:RNA)
# RNA: B14 RNA with C31G
# DNA 1: CAATCTGAATTCCGGTCTCCC
# DNA 2: TGGTGGCTACGACGGGATT
# B16: UGGCAGA (DNA:RNA)
# RNA: B14 RNA with U30G, C31A
# DNA 1: CAATCTGAATTCCGGTCTCCC
# DNA 2: TGGTGGCTACGACGGGATT
# B17: UGGCAUA (DNA:RNA)
# RNA: B14 RNA with C31A
# DNA 1: CAATCTGAATTCCGGTCTCCC
# DNA 2: TGGTGGCTACGACGGGATT
# B18: UGGCACC (DNA:RNA)
# RNA: B14 RNA with U30C
# DNA 1: CAATCTGAATTCCGGTCTCCC
# DNA 2: TGGTGGCTACGACGGGATT
# B19: UAUCAAU (DNA:RNA)
# RNA: B14 RNA with G26A, G27U, U30A, C31U
# DNA 1: CAATCTGAATTCCGGTCTCCC
# DNA 2: TGGTGGCTACGACGGGATT
# B20: CCACUGA (DNA:RNA)
# RNA: B1 RNA with A25C, C27A, U28C, C29U, U31A
# DNA 1: CAATCTGAATTCCGGTCTCCC
# DNA 2: TGGTGGCTACGACGGGATT
# B21: UCUUCCC (DNA:RNA)
# RNA: B1 RNA with A25U, C27U, G30C, U31C
# DNA 1: CAATCTGAATTCCGGTCTCCC
# DNA 2: TGGTGGCTACGACGGGATT
# B22: UUAUACA (DNA:RNA)
# RNA: B14 RNA with G26U, G27A, C28U, U30C, C31A
# DNA 1: CAATCTGAATTCCGGTCTCCC
# DNA 2: TGGTGGCTACGACGGGATT
# B23: CAUUUCC (DNA:RNA)
# RNA: B1 RNA with A25C, C26A, C27U, C29U, G30C, U31C
# DNA 1: CAATCTGAATTCCGGTCTCCC
# DNA 2: TGGTGGCTACGACGGGATT
# B24: GUAUGUG (DNA:RNA)
# RNA: B1 RNA with A25G, C26U, C27A, C29G, G30U, U31G
# DNA 1: CAATCTGAATTCCGGTCTCCC
# DNA 2: TGGTGGCTACGACGGGATT
# B25: CGUGUCG (DNA:RNA)
# RNA: B14 RNA with U25C, G27U, C28G, A29U, U30C, C31G
# DNA 1: CAATCTGAATTCCGGTCTCCC
# DNA 2: TGGTGGCTACGACGGGATT
# B26: CGUUGUG (DNA:RNA)
# RNA: B14 RNA with U25C, G27U, C28U, A29G, C31G
# DNA 1: CAATCTGAATTCCGGTCTCCC
# DNA 2: TGGTGGCTACGACGGGATT
# B27: GGAUGUG (DNA:RNA)
# RNA: B14 RNA with U25G, G27A, C28U, A29G, C31G
# DNA 1: CAATCTGAATTCCGGTCTCCC
# DNA 2: TGGTGGCTACGACGGGATT
# B28: CUAUGUG (DNA:RNA)
# RNA: B1 RNA with A25C, C26U, C27A, C29G, G30U, U31G
# DNA 1: CAATCTGAATTCCGGTCTCCC
# DNA 2: TGGTGGCTACGACGGGATT
# B29: GUGUAUG (DNA:RNA)
# RNA: B14 RNA with U25G, G26U, C28U, C31G
# DNA 1: CAATCTGAATTCCGGTCTCCC
# DNA 2: TGGTGGCTACGACGGGATT
# B30: UUAUGUA (DNA:RNA)
# RNA: B14 RNA with G26U, G27A, C28U, A29G, C31A
# DNA 1: CAATCTGAATTCCGGTCTCCC
# DNA 2: TGGTGGCTACGACGGGATT
# B31: GGAUGUC (DNA:RNA)
# RNA: B14 RNA with U25G, G27A, C28U, A29G
# DNA 1: CAATCTGAATTCCGGTCTCCC
# DNA 2: TGGTGGCTACGACGGGATT
# B32: UAUGUCC (DNA:RNA)
# RNA: B14 RNA with G26A, G27U, C28G, A29U, U30C
# DNA 1: CAATCTGAATTCCGGTCTCCC
# DNA 2: TGGTGGCTACGACGGGATT
# B33: UUGUAUG (DNA:RNA)
# RNA: B14 RNA with G26U, C28U, C31G
# DNA 1: CAATCTGAATTCCGGTCTCCC
# DNA 2: TGGTGGCTACGACGGGATT
# B34: GGAGAUG (DNA:RNA)
# RNA: B14 RNA with U25G, G27A, C28G, C31G
# DNA 1: CAATCTGAATTCCGGTCTCCC
# DNA 2: TGGTGGCTACGACGGGATT
# B35: GUGUCCG (DNA:RNA)
# RNA: B1 RNA with A25G, C26U, C27G, G30C, U31G
# DNA 1: CAATCTGAATTCCGGTCTCCC
# DNA 2: TGGTGGCTACGACGGGATT
# Molecular target: T1, RBFOX1 RRM RbFoxmut (Fox-RRM*)
# Assay: EMSA; HiTS-Eq, 1 nM pool, 10 min; buffer printed only for the single-RNA assays: 10 mM Tris pH 7.5, 150 mM NaCl, 3.4 mM EDTA, 0.001% NP-40, 30 C
# Conditions: tags: His6 N-terminal (pET28a); label: 5' 32P
# Summary of the method: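 Purified wild-type or mutant RbFox RRM at increasing concentrations was equilibrated with 1 nM of 5′-radiolabelled RNA carrying 7 randomized nucleotides for 10 min in 50 µL. Unbound RNA was separated by 8% native PAGE and sequenced. Relative association constants came from read-count changes of each RNA species compared with the control reaction, normalised to the cognate motif.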
row,Binder,binding signal
1,B1,0.106 KA relative to UGCAUGU
2,B2,0.108 KA relative to UGCAUGU
3,B3,0.109 KA relative to UGCAUGU
4,B4,0.117 KA relative to UGCAUGU
5,B5,0.829 KA relative to UGCAUGU
6,B6,0.646 KA relative to UGCAUGU
7,B7,0.141 KA relative to UGCAUGU
8,B8,0.0963 KA relative to UGCAUGU
9,B9,0.0814 KA relative to UGCAUGU
10,B10,0.124 KA relative to UGCAUGU
11,B11,0.0868 KA relative to UGCAUGU
12,B12,0.094 KA relative to UGCAUGU
13,B13,0.1 KA relative to UGCAUGU
14,B14,0.411 KA relative to UGCAUGU
15,B15,1.17 KA relative to UGCAUGU
16,B16,0.0918 KA relative to UGCAUGU
17,B17,0.127 KA relative to UGCAUGU
18,B18,0.113 KA relative to UGCAUGU

row,Binder,binding signal
1,B19,0.0491 KA relative to UGCAUGU
2,B20,0.123 KA relative to UGCAUGU
3,B21,0.0652 KA relative to UGCAUGU
4,B22,0.0696 KA relative to UGCAUGU
5,B23,0.0842 KA relative to UGCAUGU
6,B24,0.787 KA relative to UGCAUGU
7,B25,0.126 KA relative to UGCAUGU
8,B26,0.17 KA relative to UGCAUGU
9,B27,0.451 KA relative to UGCAUGU
10,B28,0.134 KA relative to UGCAUGU
11,B29,1.38 KA relative to UGCAUGU
12,B30,0.19 KA relative to UGCAUGU
13,B31,0.295 KA relative to UGCAUGU
14,B32,0.107 KA relative to UGCAUGU
15,B33,1.24 KA relative to UGCAUGU
16,B34,0.312 KA relative to UGCAUGU
17,B35,0.216 KA relative to UGCAUGU
